The inhibition is the relative decrease from the control value, in per cent.

Molecules are shown by their SMILES. The campaign covered roughly 290,000 compounds. About 370 (0.13%) were called active.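 Rule for the calls: active = spots per cell inhibited over 60%, with over 100 cells counted and total cytoplasm intensity under 500,000; inconclusive = wells with under 100 cells, flagged as likely toxic; inactive = the rest.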 The full list was thinned out, with actives kept by preference. Potency and affinity values are given separately.

The experiment deals with G-protein coupled receptor 55 (Homo sapiens) (UniProt Q9Y2T6). In words: GPR55 antagonists blocking LPI-driven arrestin recruitment, primary screen, imaging, U2OS, beta-arrestin-GFP, LPI agonist (AID 2013).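 Note: U2OS cells stably carrying GPR55 and arrestin-GFP stimulated by 5 µM LPI near EC80; imaged beta-arrestin-GFP aggregate spots per cell after agonist stimulation; plate controls were LPI-stimulated DMSO wells for no effect and DMSO wells without LPI for full effect.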 As to conditions: U2OS GPR55 beta-arrestin-GFP translocation imaging, LPI antagonism; at 10 µM; active compounds read high. Background: Recruitment of arrestin is a read-out of receptor activation apart from second messengers.
Sequence of G-protein coupled receptor 55 (Homo sapiens) (Q9Y2T6 whole entry, looked up): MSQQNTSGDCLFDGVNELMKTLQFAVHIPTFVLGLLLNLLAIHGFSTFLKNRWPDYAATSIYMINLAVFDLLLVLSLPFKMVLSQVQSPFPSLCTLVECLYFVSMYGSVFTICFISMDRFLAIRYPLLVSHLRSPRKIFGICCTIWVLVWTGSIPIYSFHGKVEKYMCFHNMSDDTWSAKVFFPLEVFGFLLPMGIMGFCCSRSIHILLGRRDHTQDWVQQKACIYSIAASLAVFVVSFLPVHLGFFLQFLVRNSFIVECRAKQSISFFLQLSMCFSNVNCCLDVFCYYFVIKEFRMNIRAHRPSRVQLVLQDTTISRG
In the case of `Cc1ccc(-c2ccnc3cc(C)nn23)cc1`, the inhibition was 13.3% (inactive).

For the compound `Cc1noc(NS(=O)(=O)c2ccc(NC(=O)c3cc(-c4ccccc4Cl)nc4ccccc34)cc2)c1C`, the inhibition was 14.9% (inactive).

In the case of `COc1ccccc1N1CCN(C(=O)c2cc3c(s2)CCCCC3)CC1`, the inhibition was 6.6% (inactive).

With `COc1ccc(N2CCN(C(=O)Cn3ncc4c([nH]c5ccccc54)c3=O)CC2)cc1`, the inhibition is -7% (inactive).

Turning to `COC(=O)[C@H](Cc1ccccc1)NC(=O)N1CCCCC1C` (stereo partly drawn), the inhibition was 11.9% (inactive).

`CCN(CC)S(=O)(=O)c1ccc(NCC2COc3ccccc3O2)c([N+](=O)[O-])c1` (stereo not drawn): the inhibition is 8.6% (inactive).

For the compound `COc1ccc2cc(C(=O)C3CCCN(C(=O)c4cc5nc(C)cc(C)n5n4)C3)ccc2c1` (stereo not drawn), the inhibition was -6.7% (inactive).

For the compound `CCc1cc2c(=O)c(-c3ccc4c(c3)OCCO4)coc2cc1OS(C)(=O)=O`, the inhibition is 8% (inactive).

Consider `CCOc1ccc(/C=N/n2c(-c3ccccc3)n[nH]c2=S)cc1`, for which the inhibition was -1.8% (inactive).

Consider `CCCCn1c(NC(=O)c2ccccc2)c(C#N)c2nc3ccccc3nc21`, for which the inhibition was -12.6% (inactive).

With `C=CCNC(=O)c1cc2c(=O)n3cc(C)ccc3nc2nc1NCC1CCCO1` (stereo not drawn), the inhibition is 93.3% (active).

Consider `COC(=O)c1c(NC(NC(C)=O)C(Cl)(Cl)Cl)sc2c1CCCC2` (stereo not drawn), for which the inhibition was 13.5% (inactive).

As to `COc1ccc(-c2c(-c3ccc(OCC(=O)NN)cc3O)n[nH]c2C)cc1`, the inhibition was -11.9% (inactive).

With `COC(=O)C1=C(C)N(Cc2ccccc2)C(=NCCCCO)N[C@H]1c1ccccc1`, the inhibition was -6.4% (inactive).

As to `c1coc(CN(Cc2cccs2)Cc2nnnn2C2CCCCC2)c1`, the inhibition is 25.9% (inactive).

Consider `O=C(c1ccco1)N(CCCN1CCOCC1)c1nc(-c2ccc(F)cc2)cs1`, for which the inhibition was 28.3% (inactive).

For the compound `CCN(C(=O)CSc1nc(-c2ccccc2)c(-c2ccccc2)[nH]1)C1CCS(=O)(=O)C1` (stereo not drawn), the inhibition is 15.5% (inactive).

On to `CCN1CC2=C(OC(N)=C(C#N)C2c2ccccc2)/C(=C\c2ccccc2)C1` (stereo not drawn), for which the inhibition was 3.6% (inactive).

With `COC(=O)c1c(NC(NC(=O)C(C)C)C(Cl)(Cl)Cl)sc2c1CCCC2` (stereo not drawn), the inhibition is 76.3% (active).

`CCOC(=O)c1c(CN(C)C)n(-c2ccccc2)c2cc(Br)c(O)cc12`: the inhibition was 3.4% (inactive).

`Cc1ccc(CSCCNC(=O)c2ccc(N(C)S(=O)(=O)c3ccccc3)cc2)cc1`: the inhibition was 4.4% (inactive).

With `OCC[C@@H]1C[C@H](O)[C@@H](O)[C@]2(Cc3ccccc3O2)O1`, the inhibition is -2.3% (inactive).

With `Oc1ccc(C2=NN(c3ccccc3)C(c3ccc(F)cc3)C2)cc1` (stereo not drawn), the inhibition is 60.3% (active).

As to `O=C(Nc1ccc2c(c1)OCCO2)NC1(C(F)(F)F)Oc2ccccc2O1`, the inhibition was -14.5% (inactive).

For `N=C1SCC(=O)N1c1ncc(Cc2ccc(F)cc2)s1`, the inhibition is 12.6% (inactive).

On to `COc1cc(OC)cc(C(=O)N2CCN(C(=O)c3cccs3)CC2)c1`, for which the inhibition was -11.9% (inactive).

For the compound `N=C1S/C(=C\c2ccccc2F)C(=O)N1c1ccc(F)cc1`, the inhibition was 7.1% (inactive).

For `CN1Cc2c(N3CCOCC3)nc3sc(C(=O)c4ccccc4)c(N)c3c2CC1(C)C`, the inhibition was 1.2% (inactive).

For the compound `Cc1ccc(-c2noc(CSc3nnc(Cc4cccs4)n3-c3ccccc3)n2)cc1`, the inhibition is 16.9% (inactive).

`CCc1ccc(CCC(=O)Nc2nccs2)o1`: the inhibition was 2.3% (inactive).

As for `COc1ccc(C2c3c(-c4ccccc4O)n[nH]c3C(=O)N2CCc2ccc(OC)c(OC)c2)cc1` (stereo not drawn), the inhibition is 9.9% (inactive).

As to `O=C(O)c1cc(Nc2cc(Cl)c3nonc3c2[N+](=O)[O-])ccc1O`, the inhibition was -3.1% (inactive).

Turning to `C=CCN1C=CC(=C/C=C(/C#N)C(=O)OCC)C=C1`, the inhibition was 4.5% (inactive).

As to `CC(C)Sc1cc(N2CCCC2)nc(-c2ccccc2Cl)n1`, the inhibition is 7.8% (inactive).

Regarding `O=C1/C(=C\c2ccc(O)c(O)c2)C(c2ccccc2)=NN1c1ccccc1`, the inhibition was -3.8% (inactive).

In the case of `CCOc1ccccc1NC(=O)Nc1ccc(Br)cn1`, the inhibition is 13.3% (inactive).

In the case of `O=C(CN(c1ccc(Cl)cc1)S(=O)(=O)c1ccc(Cl)c([N+](=O)[O-])c1)NCCc1ccccc1`, the inhibition was 5.1% (inactive).

For the compound `c1ccc(OCCOc2ccccc2-c2nnco2)cc1`, the inhibition is -6.8% (inactive).

For `Cc1ccc(C(=O)N/C(=C/c2ccco2)C(=O)N2CCCCC2)cc1`, the inhibition is -6.4% (inactive).

Regarding `N=c1c2c(ncn1Cc1ccco1)Oc1c(ccc3ccccc13)C2c1ccccc1` (stereo not drawn), the inhibition was 65.9% (active).

In the case of `Cc1cc(C)n(CC(=O)N/N=C/c2cccs2)n1`, the inhibition is 7.5% (inactive).

In the case of `O=C(O)Cn1ncn(-c2ccc(OC(F)(F)F)cc2)c1=O`, the inhibition is 4.9% (inactive).

Take `O=C(O)c1ccc2c(c1)S(=O)(=O)N=C1CCCCCN12`: the inhibition is 16.8% (inactive).

With `CC(=O)Nc1ccc(S(=O)(=O)NC(CC(=O)NCCc2ccccc2)C(C)C)cc1` (stereo not drawn), the inhibition was 12.5% (inactive).

Take `CC1(C)Cc2ccccc2-c2nc3ccccc3c(=O)n21`: the inhibition was 0.3% (inactive).

As for `C=CCOc1ccc(/C=N/NC(=O)CN2CCOCC2)cc1OCC`, the inhibition is -14.5% (inactive).

Take `COc1ccccc1Nc1nc(N)nc(-c2cc3ccccc3o2)n1`: the inhibition was 8.7% (inactive).

Regarding `COC(CNC(=O)c1ccc(CS(=O)(=O)c2ccc(Br)cc2)o1)OC`, the inhibition was -14.8% (inactive).

In the case of `CCOC(=O)c1cnc2c(c(C)nn2C)c1Oc1ccc(OC)cc1`, the inhibition is 24.7% (inactive).

For the compound `COCCN(CCOC)C(=S)Nc1ccccc1`, the inhibition was 12.7% (inactive).

`CCOC(=O)c1c(CN(C)C)n(-c2ccccc2)c2cc(Br)c(OC)cc12`: the inhibition is -15.4% (inactive).

With `COCCNc1c2c(nc3c(-c4ccccc4)c(C)nn13)CCC2`, the inhibition was -0.5% (inactive).

Turning to `OCCNc1nc(NCc2ccccc2)c2ccccc2n1`, the inhibition is -6.4% (inactive).

On to `O=C(Nc1nc(-c2ccc(Cl)cc2Cl)cs1)c1ccc(OCC2CCCO2)cc1` (stereo not drawn), for which the inhibition was 96% (active).

`Cc1ccc(SCC(=O)N(C)C2CCS(=O)(=O)C2)cc1` (stereo not drawn): the inhibition is -5.3% (inactive).

Turning to `CC(C)c1nc(N2CCN(C(=O)c3ccco3)CC2)c2c3c(sc2n1)CCCC3`, the inhibition is 98.6% (inactive).

As to `COCCNC(=S)N(CCc1c(C)[nH]c2ccc(Cl)cc12)Cc1cccs1`, the inhibition is 21.1% (inactive).

Turning to `CCc1nnc(NC(=O)c2ccc3c(c2)C(=O)N(CC(C)C)C3=O)s1`, the inhibition was 3.7% (inactive).

`CC(c1nnc(SCC(=O)N2CC(=O)Nc3ccccc32)n1Cc1ccccc1)N(C)C` (stereo not drawn): the inhibition was -4.8% (inactive).

Consider `O=C(CCn1ccnc1)Nc1cc(Cl)ccc1O`, for which the inhibition is 4.7% (inactive).

Turning to `Cc1ccc(N(CC(=O)NCCc2ccc(F)cc2)S(=O)(=O)c2ccc(Cl)c([N+](=O)[O-])c2)c(C)c1`, the inhibition is 65.4% (active).

In the case of `CCN(CC)c1ccc(/C=N/n2c(C)nc3ccccc3c2=O)cc1`, the inhibition is -7.1% (inactive).

As for `CCN=C1S/C(=C\c2cn(C(C)=O)nc2-c2ccccc2)C(=O)N1CC`, the inhibition is -15.2% (inactive).

`COc1ccc(CCn2c(C)cc(C(=O)COC(=O)c3ccc(NC(=O)CC#N)cc3)c2C)cc1`: the inhibition was -0.8% (inactive).

As for `COCCCNC(=O)CCc1ccccc1`, the inhibition is -1.2% (inactive).

Take `CC(=O)Nc1cccc(C(=O)OCC(=O)c2ccccc2Cl)c1`: the inhibition was -0.6% (inactive).

`O=[N+]([O-])c1c(Nc2ccccn2)cc(Cl)c2nonc12`: the inhibition was 4.7% (inactive).

Take `O=C(Nc1ccccc1)c1nnsc1S(=O)(=O)c1ccc(Cl)cc1`: the inhibition was 4.3% (inactive).

On to `COc1ccccc1NC(=S)NC(NC(=O)c1ccco1)C(Cl)(Cl)Cl` (stereo not drawn), for which the inhibition is 3.2% (inactive).

Turning to `Cc1ccccc1Cn1c(=N)n(CC(=O)c2ccc([N+](=O)[O-])cc2)c2ccccc21`, the inhibition was 11% (inactive).

On to `CCCN1C(=O)/C(=C/c2c(N3CCNC(=O)C3CC(=O)OC)nc3c(C)cccn3c2=O)SC1=S` (stereo not drawn), for which the inhibition was 46.4% (inactive).

As to `Nc1ccc(N2CCCCC2)c(S(=O)(=O)Nc2ccc(Cl)cc2)c1`, the inhibition is 16.6% (inactive).

Regarding `CCSc1n[nH]c2nc3c(c(=O)n12)C1(CCCC1)Cc1ccccc1-3`, the inhibition was 10.3% (inactive).

With `CCCCCn1c(=O)[nH]c2cc(C(=O)NCc3ccc4c(c3)OCO4)ccc2c1=O`, the inhibition was 31.9% (inactive).

Take `Cc1cc(C)c(C(=O)CN2C(=O)NC3(CCC(C)CC3)C2=O)cc1C` (stereo not drawn): the inhibition was 0.1% (inactive).

As for `O=C(O)c1ccc(NC(=S)NC(=O)c2cccc(COc3ccccc3)c2)cc1`, the inhibition was -20.3% (inactive).

Consider `Cc1ccc(-c2csc(N(CCCN3CCOCC3)C(=O)c3ccco3)n2)cc1`, for which the inhibition was 21.7% (inactive).

Regarding `COc1ccc(-c2csc3ncnc(Oc4cccc5ccc(C)nc45)c23)cc1`, the inhibition is 7.8% (inactive).

For `O=C(CNC(=S)N(Cc1ccc(F)cc1)C1CCCCC1)NCCN1CCOCC1`, the inhibition is 12.3% (inactive).

For `Cc1cc(F)ccc1NC(=O)C1CCN(S(=O)(=O)c2ccc3c(c2)CCCC(=O)N3)CC1`, the inhibition is 8.1% (inactive).

Turning to `COc1ccc(-c2cc(N)n(S(=O)(=O)c3ccc(F)cc3)n2)cc1OC`, the inhibition was 1.3% (inactive).

In the case of `Cc1ncsc1CCOC(=O)c1ccc(N2CCOCC2)c([N+](=O)[O-])c1`, the inhibition is -11% (inactive).

For `COc1cccc(NC(=O)C23CCC(C)(C(=O)O2)C3(C)C)c1` (stereo not drawn), the inhibition is -7.9% (inactive).

In the case of `CC(=O)c1c(O)cc(O)cc1CC(=O)O`, the inhibition was 14.6% (inactive).

On to `COc1ccccc1NC(=O)COC(=O)c1ccccc1C(=O)N1CCN(c2ccccc2)CC1`, for which the inhibition was -1.1% (inactive).

Consider `c1ccc(CN2CCC(Nc3nc(-c4cccnc4)nc4ccccc34)CC2)cc1`, for which the inhibition was 21.2% (inactive).

On to `Cc1cc2c3c(c1)C1(SCC(=O)N1c1ccc(F)cc1)C(=O)N3C(C)(C)CC2C` (stereo not drawn), for which the inhibition was 26.5% (inactive).

`Cc1ccc(NC(=S)N(CCCN2CCOCC2)Cc2ccccn2)cc1`: the inhibition was 9.5% (inactive).

For the compound `O=[N+]([O-])c1ccc(N/N=C\c2cccn2-c2ccccc2)nc1`, the inhibition was 89.6% (active).

Regarding `Cc1ccc(CNC(=O)c2ccc(CS(=O)(=O)c3ccccc3C)o2)cc1`, the inhibition was 7.3% (inactive).

With `Cc1ccc(NC2=C/C(=N/S(=O)(=O)c3cccs3)c3ccccc3C2=O)cc1`, the inhibition was 16% (inactive).

In the case of `CCOc1ccc(N(C)S(=O)(=O)c2ccc3[nH]cc(C(=O)NCC4CCCO4)c(=O)c3c2)cc1` (stereo not drawn), the inhibition is 8.3% (inactive).

Turning to `COc1ccc(-c2cn[nH]c2-c2ccc(OCC(=O)NN)cc2O)cc1OC`, the inhibition was -2.6% (inactive).
